What all share (assay type): functional
For experiment [1], the system named is Plasmodium falciparum. The experiment in a line: GSK_TCMDC: Inhibition of Plasmodium falciparum 3D7 in whole red blood cells, using parasite LDH activity as an index of growth. Test compounds present at 2uM.
For experiment [2], the system named is Plasmodium falciparum. The experiment in a line: GSK_TCMDC: Inhibition of Plasmodium falciparum Dd2 in whole red blood cells, using parasite LDH activity as an index of growth. Test compounds present at 2uM.
A further experiment concerns HepG2. In words: GSK_TCMDC: Percent inhibition of human HepG2 cell line. Test compounds present at 10uM.

What is called Inhibition is how much of the control response was suppressed. A higher Inhibition goes with strong suppression. Regarding `CN(C)CCC=C1c2ccccc2Sc2c(O)cc(Cl)cc21.O=C(O)/C=C\C(=O)O`, the Inhibition is 100% in the experiment with Plasmodium falciparum [1], 80% with Plasmodium falciparum [2] and 8% in the experiment on HepG2.

With `Br.Oc1ccc(CCNCCCCNCCc2ccc(Cl)cc2)cc1O`, the Inhibition in the experiment with Plasmodium falciparum [1] is on record as 94%; in the experiment with Plasmodium falciparum [2], 0%; with HepG2, 33%.

Consider `Cn1c(Nc2cc(C(C)(C)C)on2)nc2cc(Nc3ccnc(Nc4cccc(S(=O)(=O)N5CCOCC5)c4)n3)ccc21`, for which the Inhibition in the experiment with Plasmodium falciparum [1] is on record as 100%; in the experiment with Plasmodium falciparum [2] it was 96%; in the experiment on HepG2, 32%.

As to `O=C(/C=C/c1c[nH]c2ccccc12)NCCCCCN1CCC(c2c[nH]c3ccccc23)CC1`, the Inhibition was 96% in the experiment on Plasmodium falciparum [1], 0% in the experiment with Plasmodium falciparum [2] and 20% with HepG2.

`O=C(/C=C/c1ccc(Cl)c(Cl)c1)NCCCCCN1CCC(NC(=S)Nc2ccc(Cl)cc2Cl)CC1`: the Inhibition in the experiment on Plasmodium falciparum [1] came out at 99%; in the experiment with Plasmodium falciparum [2], 47%; in the experiment with HepG2, 53%.

In the case of `O=C(Nc1cccc(C(F)(F)F)c1)c1cccc(S(=O)(=O)NCC2CCCN(CC3CCCCC3)C2)c1.O=C(O)C(F)(F)F` (stereo unspecified), the Inhibition in the experiment on Plasmodium falciparum [1] came out at 99%; with Plasmodium falciparum [2] it was 11%; in the experiment on HepG2, 17%.

Turning to `O=C(/C=C/c1ccc(Cl)c(Cl)c1)NCCCCCN1CCC(NC(=O)Nc2cc(Cl)nc(Cl)c2)CC1`, the Inhibition in the experiment on Plasmodium falciparum [1] came out at 100%; in the experiment on Plasmodium falciparum [2], 2%; in the experiment with HepG2, 4%.

Consider `O=C(CN1CCC2(CCC1=O)CC(=O)c1ccccc1O2)NCCN1CCOCC1` (stereo unspecified), for which the Inhibition in the experiment with Plasmodium falciparum [1] amounted to 100%; in the experiment on Plasmodium falciparum [2], 0%; with HepG2 it was 6%.

For `COc1ccc2[nH]c(C(=O)Nc3cccc(-c4ccc(CN(C)C)cc4)c3)cc2c1`, the results for the Inhibition with Plasmodium falciparum [1], in the experiment with Plasmodium falciparum [2] and in the experiment with HepG2 were 100%, 34% and 23%, respectively.

As to `Br.COc1ccc(OCCCCON2C(=N)N=C(N)NC2(C)C)cc1`, the values for the Inhibition with Plasmodium falciparum [1], in the experiment with Plasmodium falciparum [2] and in the experiment with HepG2 were 92%, 95% and 54%, respectively.

Consider `CCOc1ccccc1CCNC(C)Cc1ccc(C(=O)Nc2ccc(CC(C)NCCc3cccc(Cl)c3)cc2)cc1` (stereo unspecified), for which the figures for the Inhibition with Plasmodium falciparum [1], with Plasmodium falciparum [2] and in the experiment with HepG2 were 97%, 59% and 100%, respectively.

`CN(C)c1ccc(-c2csc(C(=O)NCC3CCN(Cc4cccc(C(F)(F)F)c4)C3)c2)cc1.O=C(O)C(F)(F)F` (stereo unspecified): the Inhibition in the experiment with Plasmodium falciparum [1] was 97%; with Plasmodium falciparum [2], 58%; with HepG2 it was 15%.

For the compound `COc1ccccc1Nc1nc(C)cc(NCc2ccc(-c3c(C)noc3C)cc2)n1`, the results for the Inhibition in the experiment with Plasmodium falciparum [1], in the experiment with Plasmodium falciparum [2] and with HepG2 were 98%, 13% and 12%, respectively.

For `COc1cccc2cc(C(=O)N[C@@H](CC(C)C)C(=O)N[C@H](C=NN3CCCC3=O)Cc3ccccc3)oc12`, the Inhibition in the experiment on Plasmodium falciparum [1] came to 96%; with Plasmodium falciparum [2] it was 80%; in the experiment on HepG2 it was 5%.

As to `CCC[C@@H]([C@@H](CC(C)C)C(=O)N[C@@H](CCCNc1nccc(C(F)(F)F)n1)C(=O)Nc1nccs1)N(O)C=O`, the values for the Inhibition in the experiment on Plasmodium falciparum [1], in the experiment with Plasmodium falciparum [2] and in the experiment with HepG2 were 99%, 98% and 0%, respectively.

Turning to `Cc1cccc2nc(-c3ccc(-c4cccc(NC(=O)c5cccc(C(N)=O)c5)c4)cc3)[nH]c12`, the results for the Inhibition in the experiment with Plasmodium falciparum [1], in the experiment with Plasmodium falciparum [2] and in the experiment with HepG2 were 84%, 87% and 14%, respectively.

Consider `CCOc1ccc2c(=NN=Cc3ccccn3)cc(C)[nH]c2c1`, for which the Inhibition with Plasmodium falciparum [1] is 98%; in the experiment on Plasmodium falciparum [2], 1%; in the experiment with HepG2, 19%.

As for `FC(F)(F)c1cccc(-c2cc(NCCCn3ccnc3)nc(-c3ccncc3)n2)c1`, the Inhibition came to 100% in the experiment with Plasmodium falciparum [1], 100% with Plasmodium falciparum [2] and 50% with HepG2.

Turning to `CC[C@H]1CN2CCc3cc(OC)c(OC)cc3[C@@H]2C[C@@H]1C[C@H]1NCCc2cc(OC)c(OC)cc21` [EMETINE], the Inhibition with Plasmodium falciparum [1] is 100%; in the experiment with Plasmodium falciparum [2] it was 99%; with HepG2, 43%.

Turning to `CN(C)CCN(C)Cc1ccc(-c2ccc(NS(=O)(=O)c3cccc4cccnc34)cc2)cc1.O=C(O)C(F)(F)F`, the Inhibition is given as 93% with Plasmodium falciparum [1], 16% with Plasmodium falciparum [2] and 23% in the experiment with HepG2.

On to `CCCN(CCC)C(=O)c1cc(-c2cccc(C)c2)nc2ccccc12`, for which the results for the Inhibition in the experiment on Plasmodium falciparum [1], in the experiment with Plasmodium falciparum [2] and with HepG2 were 86%, 59% and 17%, respectively.

Regarding `O=C(Nc1cccc(-c2cccc(-c3nc4cc(F)ccc4[nH]3)c2)c1)c1c[nH]cn1`, the results for the Inhibition in the experiment on Plasmodium falciparum [1], in the experiment on Plasmodium falciparum [2] and with HepG2 were 100%, 87% and 13%, respectively.

Turning to `COC(=O)c1cccc(CNCc2cccc(-c3ccc(-c4nc5cccc(C)c5[nH]4)s3)c2)c1.O=C(O)C(F)(F)F`, the Inhibition in the experiment with Plasmodium falciparum [1] is on record as 100%; in the experiment with Plasmodium falciparum [2], 65%; in the experiment with HepG2 it was 0%.

For the compound `CCOC(=O)CCCCOc1c(OC)cc(Cc2cnc(N)nc2N)cc1OC`, the Inhibition was determined as 95% in the experiment with Plasmodium falciparum [1], 0% in the experiment with Plasmodium falciparum [2] and 0% in the experiment on HepG2.

Regarding `Cn1cnc2c(SCc3ccc(OCc4ccccc4)cc3)ncnc21`, the Inhibition with Plasmodium falciparum [1] worked out at 95%; in the experiment with Plasmodium falciparum [2], 87%; in the experiment with HepG2, 1%.

For the compound `CC(C)NC(C)(C)CN(Cc1ccc(-c2ccc(C(F)(F)F)cc2)cc1)C(=O)Cn1c(CCc2cccc(F)c2F)nc(=O)c2ccccc21`, the Inhibition is 94% in the experiment with Plasmodium falciparum [1], 68% in the experiment with Plasmodium falciparum [2] and 44% in the experiment on HepG2.

As for `O=C(Nc1ccc(-c2nc3ccccc3[nH]2)cc1)C1CCN(Cc2cccc(F)c2F)CC1`, the Inhibition with Plasmodium falciparum [1] is reported as 97%; with Plasmodium falciparum [2] it was 51%; in the experiment with HepG2, 23%.

Source of the values: ChEMBL document CHEMBL1157539, “Thousands of chemical starting points for antimalarial lead identification” (Nature, 2010).
